Our source for the outcome and AC50 values is PubChem BioAssay (EPA / NIEHS).

“And” between values parts separate entries of the source, which are not always exact repeats. Equal values may be shown once. Inconclusive results are not listed. The source made the active and inactive calls. Rule for the calls, unless noted: active = hit-call score of the fitted dose curve at least 0.9, where 1 is the maximum; inactive = score below 0.9.

A short description of test [1]: CCTE_Mundy_HCI_hNP1_CellTiter: CCTE's Cell Titer-Glo 2 Assay in human neuroprogenitor cells for Viability, Mundy Lab (AID 2284241; active = hit-call score of the fitted dose curve at least 0.9, where 1 is the maximum;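 for AC50: a hit is a drop in ATP luminescence versus DMSO meaning reduced viability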). In outline:
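Human neural progenitor cells (hNP1, WA09-derived) were plated on poly-L-ornithine/laminin and grown 40 to 44 hours at 37 °C, 5% CO2 before chemical addition. Twenty-four hours later, ATP was measured by CellTiter-Glo luminescence; loss of signal versus DMSO indicates reduced viability.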
A general note: ATP-based viability assays read luminescence as a measure of living cells.

Read-out in test [2]: Interleukin 17F (IL17F), IL17F (gene 112744)
Put plainly: BSK_BT_xIL17F: BioMAP Diversity Plus: BT Assay for Interleukin 17F (IL17F) Biomarker Activity (AID 2284243). The note with it: primary human B cells with PBMC. In outline:
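Luminex readout of IL-17F secretion, 24 h; cells: human B cells with PBMC; positive-direction analysis, DMSO control.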

Read-out in test [3]: Actin alpha 1 (ACTA1), ACTA1 (gene 58)
Put plainly: BSK_MyoF_ACTA1: BioMAP Diversity Plus: MyoF Assay for Actin alpha 1 (ACTA1) Biomarker Activity (AID 2284244). The note with it: primary human lung fibroblasts. In outline:
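Lung fibroblasts, human primary, 24 h compound exposure → a-SMA ELISA. Positive-direction fit vs DMSO control.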

Read-out in test [4]: Interleukin 2 (IL2), IL2 (gene 3558)
Put plainly: BSK_BT_xIL2: BioMAP Diversity Plus: BT Assay for Interleukin 2 (IL2) Biomarker Activity (AID 2284245). The settings on record: primary human B cells with PBMC. The gist of the method: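 B cell + PBMC co-culture (human primary), compound added, 24 h incubation; secreted IL-2 measured multiplexed on Luminex xMAP; gain-of-signal fit vs DMSO.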

Read-out in test [5]: Basic fibroblast growth factor (bFGF), FGF2 (gene 2247)
The experiment in a line: BSK_MyoF_bFGF: BioMAP Diversity Plus: MyoF Assay for Basic fibroblast growth factor (bFGF) Biomarker Activity (AID 2284246). The settings on record: primary human lung fibroblasts. In outline: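 ELISA-measured bFGF level serves as the read-out, taken 24 h after chemical dosing of human lung fibroblasts. Values represent signal gain over the DMSO negative control.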

Read-out in test [6]: Collagen IV, COL4A1 (gene 1282)
The experiment in a line: BSK_MyoF_CollagenIV: BioMAP Diversity Plus: MyoF Assay for Collagen IV Biomarker Activity (AID 2284247). The settings on record: primary human lung fibroblasts. In outline: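 Steps: dose human lung fibroblasts; culture 24 h; quantify Collagen IV by ELISA; fit increase versus DMSO control. Parallel SRB total-protein staining (0.1% SRB after 10% TCA fixation, 560 nm) tracks overt cytotoxicity.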

Test [7] is described as follows: CCTE_Mundy_HCI_Cortical_Synap_Neur_Matur_NeuronCount: CCTE's Synaptogenesis and Neurite Maturation Assay in rat cortical cells for Neuron Count, Mundy Lab (AID 2284242; active = hit-call score of the fitted dose curve at least 0.9, where 1 is the maximum;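 for AC50: hits reduce neuron count versus DMSO baseline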). In outline: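 Neuron number was scored by automated high-content imaging of Hoechst- and MAP2-labelled rat primary cortical cells. Glial growth was arrested with AraC at DIV 5, compounds were applied from DIV 7, and cultures ended at DIV 12.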

Read-out in test [8]: Monokine induced gamma interferon (MIG), CXCL9 (gene 4283)
The experiment in a line: BSK_KF3CT_MIG: BioMAP Diversity Plus: KF3CT Assay for Monokine induced gamma interferon (MIG) Biomarker Activity (AID 2284248). The settings on record: primary human keratinocytes with fibroblasts. As for the experimental part: BSK_KF3CT is a cell-based, multiplexed-readout assay that uses keratinocytes and foreskin fibroblasts, a human skin primary cell co-culture, with measurements taken at 24 hours after chemical dosing in a 96-well plate.BSK_KF3CT_MIG is an assay component measured in the BSK_KF3CT assay. It measures MIG antibody related to regulation of gene expression using ELISA technology.Data from the assay component BSK_KF3CT_MIG was analyzed at the endpoint, BSK_KF3CT_MIG, in the positive analysis fitting direction relative to DMSO as the negative control and baseline of activity. Using a type of binding reporter, gain or loss-of-signal activity can be used to understand protein changes. To generalize the intended target to other relatable targets, this assay endpoint is annotated to the 'cytokine' intended target family, where the subfamily is 'chemotactic factor'.
The levels of cell surface (or secreted, indicated by the prefix "s") biomarker endpoints were measured by ELISA. Overt cytotoxicity to cells in confluent adherent cultures (all systems other than the BT system) was assessed by measuring total protein levels using sulforhodamine B (SRB) staining in parallel cultures at the time of biomarker measurements, indicated as SRB endpoints. For proliferation assays for adherent cell types, individual cell types are cultured at sub-confluence and relative cell numbers quantified by SRB staining at time points optimized for each system (48 h: 3C and CASM3C systems; 72 h: BT and HDF3CGF systems; 96 h: SAg system). SRB was performed by staining cells with 0.1% SRB after fixation with 10% TCA and reading wells at 560 nm.Viability and proliferation of PBMC (T cells) was quantified by Alamar Blue reduction for the SAg and BT systems. […] Then, Alamar Blue (20 uL/well) (Invitrogen, Cat DAL1100) was added for 6 h, and the plates were read with a fluorescence microplate reader at 546/580 nm (excitation/emission). […] Plates were read after 6 h.

Read-out in test [9]: Collagen I, COL1A1 (gene 1277)
The experiment in a line: BSK_hDFCGF_CollagenI: BioMAP Diversity Plus: hDFCGF Assay for Collagen I Biomarker Activity (AID 2284250). The settings on record: primary human foreskin fibroblasts. In outline: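 Human skin primary fibroblasts dosed with test chemical, harvested at 24 h, Collagen I quantified by ELISA; parallel SRB staining (0.1% SRB after 10% TCA fixation, 560 nm) tracked cytotoxicity.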

Read-out in test [10]: Interferon-inducible T-cell alpha chemoattractant (ITAC), CXCL11 (gene 6373)
The experiment in a line: BSK_hDFCGF_ITAC: BioMAP Diversity Plus: hDFCGF Assay for Interferon-inducible T-cell alpha chemoattractant (ITAC) Biomarker Activity (AID 2284251). The settings on record: primary human foreskin fibroblasts. The gist of the method: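 Fibroblasts (human foreskin, primary) are treated with chemical, cultured 24 h, then assayed for I-TAC by ELISA. Overt toxicity is checked in parallel cultures by sulforhodamine B staining of total protein at the same time point.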

As for `Cc1cc(C(F)(C(F)(F)F)C(F)(F)F)ccc1NC(=O)c1cccc(I)c1C(=O)NC(C)(C)CS(C)(=O)=O`, the molecule was classed as inactive in [1].
In the case of `CCOP(=O)(OCC)SCCSCC`, the result in [2], in [3], in test [4], in test [5] and in test [6] was inactive.
What is called AC50 is the midpoint of the concentration-response curve, whichever way the signal moves. For the molecule `CC1(C)[C@H](C(=O)O[C@H](C#N)c2cccc(Oc3ccccc3)c2)[C@@H]1/C=C(\Cl)C(F)(F)F`, the half-maximal activity concentration (AC50) is 3.56 µM (active) in [7]; 17.1 µM (active) and 14.6 µM (active) in test [2]; 17.1 µM (active) and 14.2 µM (active) in [4]. Besides, the result in test [3], in [5] and in test [6] was inactive.
Consider `Oc1ccc(Cc2ccc(O)cc2)cc1`, for which the outcome in test [2], in [3], in test [4], in test [5] and in test [6] was inactive.
Turning to `C#CCOC(=O)/C=C(C)/C=C/CC(C)CCCC(C)C` (configuration not stated), the result in test [2], in test [4], in test [5] and in [6] was inactive. For the same molecule, the half-maximal activity concentration (AC50) in test [3] was 16.4 µM (active).
As for `CCCCCCCCCCCCN(C)C`, the outcome in test [2], in [3], in test [4], in test [5] and in [6] was inactive.
In the case of `CCOCn1c(-c2ccc(Cl)cc2)c(C#N)c(Br)c1C(F)(F)F`, the AC50 was 13.5 µM (active) in test [1] and 12.1 µM (active) in test [7].
With `CNC(=O)CSP(=O)(OC)OC`, in test [1], the molecule was called inactive.
Consider `Cc1ccccc1OP(=O)(Oc1ccccc1C)Oc1ccccc1C`, for which the concentration at half-maximal activity (AC50) is 18.3 µM (active) in test [1]; 2.83 µM (active) in test [7]; 27.3 µM (active) in test [2]; 9.16 µM (active) in [3]; 20 µM (active) in [4]; 33.3 µM (active) in test [5]. The AC50 in test [6] was 20 µM (active).
Turning to `Nc1ccc(N)cc1`, the outcome in [2], in test [3], in test [4], in test [5] and in test [6] was inactive.
For `OC(Cc1ccccc1Cl)(Cn1[nH]cnc1=S)C1(Cl)CC1` (configuration not stated), the molecule was classed as inactive in [1], in [2], in test [4], in [5] and in test [6]. Also, the concentration at half-maximal activity (AC50) in test [7] was 83.8 µM (active); in test [3], 25.3 µM (active).
For `COCC(=O)N(c1c(C)cccc1C)[C@H](C)C(=O)OC`, the result in test [2], in [3], in test [4], in test [5] and in test [6] was inactive.
Turning to `Oc1c(Br)cc(Br)cc1Br`, the outcome in test [2], in test [3], in test [4] and in test [5] was inactive. Further, the half-maximal activity concentration (AC50) in test [6] was 20 µM (active).
`O=S(=O)(c1ccc(Cl)cc1)c1cc(Cl)c(Cl)cc1Cl`: the AC50 in test [2] was 25.1 µM (active); in test [4], 20 µM (active). Further, the outcome in test [3], in test [5] and in [6] was inactive.
Regarding `CCOC(=O)C(SP(=S)(OC)OC)c1ccccc1` (configuration not stated), the result in test [2], in [4], in [5] and in [6] was inactive. The half-maximal activity concentration (AC50) in test [3] was 20 µM (active).
On to `O=C(CCl)NCO`, for which the outcome in test [2], in [3], in [4], in [5] and in test [6] was inactive.
For `O=c1oc2ccccc2c(O)c1C(CC(O)c1ccc(-c2ccc(Br)cc2)cc1)c1ccccc1` (configuration not stated), the result in test [2] and in test [4] was inactive. For the same molecule, the results for the AC50 in test [3], in [5] and in [6] were 2.76 µM (active), 11.5 µM (active) and 5.33 µM (active), respectively.
`O=[N+]([O-])c1ccc(Nc2ccccc2)cc1`: the result in test [2], in [3], in [4], in test [5] and in [6] was inactive.
`c1ccc2sc(SNC3CCCCC3)nc2c1`: the concentration at half-maximal activity (AC50) in test [2] is 32.1 µM (active); in test [4], 28.9 µM (active). For the same molecule, the result in test [3], in test [5] and in [6] was inactive.
`CS(=O)(=O)c1ccc(C(=O)C2C(=O)CCCC2=O)c(Cl)c1COCC(F)(F)F`: the molecule was called inactive in test [1].
For `CCCCN(CCCC)C(=S)[S-].CCCCN(CCCC)C(=S)[S-].[Ni+2]`, the result in test [2], in [3], in test [4], in [5] and in test [6] was inactive.
Regarding `CC(C)[C@@H](Nc1ccc(C(F)(F)F)cc1Cl)C(=O)OC(C#N)c1cccc(Oc2ccccc2)c1` (some centres not stated), the call in test [1] and in test [7] was inactive.
For the molecule `Cc1cc(Cl)ccc1N`, the outcome in test [2], in [3], in test [4], in test [5] and in test [6] was inactive.
As for `NC(=O)c1ccc(N)nc1`, the molecule was classed as inactive in test [1]. In addition, in [7], the half-maximal activity concentration (AC50) is 7.58 µM (active).
Consider `Nc1c(Oc2ccccc2)cc(O)c2c1C(=O)c1ccccc1C2=O`, for which the outcome in [2], in [3], in [4] and in [5] was inactive. Besides, the AC50 in test [6] was 2.54 µM (active).
Consider `Cc1ccc(OP(=O)(Oc2ccc(C)cc2C)Oc2ccc(C)cc2C)c(C)c1`, for which the AC50 was 24.9 µM (active) in test [2] and 12 µM (active) in test [4]. Further, the result in test [3], in [5] and in test [6] was inactive.
Regarding `NC(=O)CCl`, the outcome in test [2], in test [3], in test [5] and in test [6] was inactive. Moreover, the AC50 in test [4] was 20 µM (active).
Turning to `CCOP(=S)(OCC)SCS(=O)(=O)C(C)(C)C`, the outcome in test [2], in [3], in test [4], in [5] and in test [6] was inactive.
As for `CCC(C)(C#N)N=NC(C)(C#N)CC` (configuration not stated), the outcome in [2], in [3], in test [4], in test [5] and in [6] was inactive.
Regarding `CCCCOC(=O)COC(=O)c1ccccc1C(=O)OCCCC`, the outcome in test [8], in test [9] and in [10] was inactive.
Consider `O=S(=O)(C(Cl)(Cl)Cl)C(Cl)(Cl)Cl`, for which the AC50 was 3.03 µM (active) in [2]; 2.64 µM (active) in test [3]; 4.48 µM (active) in [4]; 3.71 µM (active) in test [5]; 2.53 µM (active) in [6].
